TDP-43 yeast inh = qHTS of TDP-43 Inhibitors. TDP-43 expressing yeast growth rescue, BacTiter-Glo, 24 h. Potency, µM (top dose mostly 46.1 µM), for the others: at the top dose growth rescue (activation), hits mostly activators. 410,000 tested, 1.8% active; also: % of control where 0% means no effect; nearly all actives have a fitted effect of over 50% in size
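Galactose-induced TDP-43 yeast, OD600=0.02, compound pinned; 24 hr, 30 deg C; BacTiter-Glo luminescence for growth. Inhibitors of TDP-43 toxicity read as activators.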
aSyn yeast inh = qHTS of alpha-syn Inhibitors | Yeast expressing alpha-synuclein, growth rescue, BacTiter-Glo, 24 h | Potency, µM (highest dose often 46.1 µM), without a hit: top-dose growth rescue (activation), most hits filed as activators | 370,000 tested, 0.14% active; also: % of control where 0% means no effect; nearly all actives have a fitted effect of over 65% in size
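Readout is rescue of growth in alpha-synuclein-expressing yeast, so inhibitors of toxicity appear as activators. Growth after 24 hr at 30 deg C in galactose medium is quantified by luminescence.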
Abeta yeast res = qHTS for compounds that reverse cellular toxicity of Amyloid beta (A-beta) peptide in yeast: Primary Screen; Potency, µM (highest dose often 46.1 µM), usual class: activators; AID 1347071, 2019; 410,000 tested, 0.063% active; yeast expressing A-beta42, growth rescue, OD600, 48 h; response scale: 0% DMSO, 100% iron-clioquinol control; also: nearly all actives have a fitted effect of over 55% in size
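Yeast growth medium received pinned compounds, then yeast cells expressing toxic A-beta were added; plates incubated at 30 C for 48 hr. Growth read as absorbance at 600 nm, normalized to DMSO and equimolar FeCl3 plus clioquinol controls.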
FUS suppressor = qHTS for Suppressors of FUS Proteinopathy: Primary screen using FUS-linked yeast assay; S. cerevisiae FUS-expressing, growth rescue, OD600, 24 h; Potency, µM (highest dose often 76.6 µM), most hits filed as activators; 390,000 tested, 0.24% active; AID 1347120, 2019;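 also: plate controls were DMSO vehicle for no effect and reference control for full effect; nearly all actives have a fitted effect of over 55% in size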
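Galactose (2%) drives FUS expression in yeast precultured in raffinose; seeding density OD 0.005. Test compounds incubated 24hr at 30C and 99% humidity before absorbance at 600 nm was measured.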
* hit, by the source's call; i = inactive; u = inconclusive; x = no result given; [ ] = dose if it differs, or a comment. Sampled rows, rich in hits. Any-hit rate of the full collection: about 2.1%. Calls follow the shape of the dose curve; as a rule, active = well fitted curve in the direction sought with a large enough effect; inconclusive = small, poorly fitted or top-dose-only effect, or another doubt; inactive = no such curve, though single readings can be large; an effect the other way counts as inactive or inconclusive. Potency is read from the fitted curve at half-maximal effect.

SMILES	TDP-43 yeast inh	aSyn yeast inh	Abeta yeast res	FUS suppressor
O=C1C(=Cc2ccco2)C(=O)c2ccccc21	22µM*	13%	i	x
O=C(CCCl)Nc1nc2c(s1)CCc1ccccc1-2	22µM*	15%	i	i
O=C(Cc1ccccc1)n1nc(-c2ccco2)nc1SCc1ccccc1	11µM*	0%	i	i
C[C@@H](NCCCc1cccc(C(F)(F)F)c1)c1cccc2ccccc12	x	-16%	x	x
Cc1ccc(S(=O)(=O)N2C[C@H]3[C@H]4C(=O)N(Cc5ccccc5)C(=O)[C@H]4CC(=O)[C@H]3[C@@H]2c2ccccc2F)cc1	23%	2%	i	18µM*
Cc1cc(C)c(NC(=O)C2CCN(c3nnc(C)c4c(C)n(-c5ccccc5)nc34)CC2)c(C)c1	-7%	x	i	i
CS(=O)(=O)c1ccc(C(=O)OCC#CCSc2nnc(-c3cccc4ccccc34)o2)cc1	x	x	x	i
CCCC(=O)Nc1sc(Cc2ccccc2)c(C)c1C(N)=O	18µM*	-20%	i	i
COc1ccccc1C(=O)NCCc1csc(-c2ccc(C(F)(F)F)cc2)n1	25µM*	x	i	u
COc1cc(OC)c(/C=C/c2nc3ccccc3o2)c(OC)c1	x	2%	x	x
COc1cc(C(O)c2nc(-c3cccc(C(F)(F)F)c3)cs2)ccc1F (stereo not given)	-71%	-38%	i	i
O=C(c1cc(COc2ccc(F)cc2Cl)on1)N1CCSCC1	u	7%	i	i
CCOC(=O)C1CCN(C(c2cccnc2)c2c(NC(=O)c3ccco3)sc(C)c2C)CC1 (stereo not given)	14µM*	9%	i	x
CSc1ccc(S(=O)(=O)Nc2ccc3c4c(cccc24)CC3)cc1	14%	13µM*	i	i
O=C(Cn1c(=O)c2cccn2c2cccnc21)NCCCN1CCN(c2ccc(Cl)cc2)CC1	x	x	x	i
C[C@H]1C2CC(OC(=O)NCCCc3ccccc3)C(C2)[C@H]2CCCCN21 (stereo not given in full)	x	x	x	i
CCOC(=O)Cn1nc(/C=C/c2ccc(C(C)C)cc2)ccc1=O	20µM*	18%	i	u
CC(C)(C)C(O)C(Cc1ccccc1Cl)n1cncn1 (stereo not given)	35µM*	14%	i	i
CCc1ccc(S(=O)(=O)c2cn(C)c3cc(N4CCC(C)CC4)c(F)cc3c2=O)cc1	6%	x	i	i
COc1ccccc1-c1cc(C(=O)N2CCN(c3ccccc3OC)CC2)no1	18µM*	19%	i	i
Cc1ccc(OCc2nnc(SCC(=O)Nc3ccc(S(N)(=O)=O)cc3)n2-c2ccc(Cl)cc2)cc1	x	x	x	i
CCC(C)NC(=O)CN1C(=O)C2CCCCN2C(=O)c2ccccc21 (stereo not given)	x	x	x	i
Cc1ccc(/C=C/C(=O)N2CC(C)CC(C)C2)o1 (stereo not given)	25µM*	8%	i	i
COc1ccc(NC(=O)c2cc(-c3cc(F)ccc3OC)n[nH]2)c(C)c1	22µM*	-2%	i	i
COc1ccc2[nH]c3c(Cl)ncnc3c2c1	13µM*	27%	i	x
SMILES	TDP-43 yeast inh	aSyn yeast inh	Abeta yeast res	FUS suppressor
COc1cc2[nH]c(C(=O)N3CCN(c4ccccc4F)CC3)cc2c(OC)c1OC	35µM*	13%	i	i
CCCCCNC1=CC(=O)CC(c2ccccc2)C1 (stereo not given)	-8%	0%	i	i
NC(=S)N/N=C/c1cccc(/C=N/NC(N)=S)c1	-8%	-6%	i	i
Cc1ccc2nc(-c3ccc(C)c(NC(=O)COc4ccc(Cl)cc4)c3)oc2c1	x	-5%	x	x
COc1ccc(-c2csc(Nc3ccccn3)n2)cc1OC	13µM*	-3%	i	i
COc1ccc(CNc2oc(/C=C/c3cc(OC)c(OC)c(OC)c3)nc2C#N)cc1	16%	x	i	i
CC(C)c1ccc(Nc2nc(NCc3ccco3)nc(N3CCOCC3)n2)cc1	16µM*	-19%	i	i
CN1C2CC(OC(=O)[C@H](CO)c3ccccc3)CC1C1OC12 (stereo not given in full)	x	3%	x	x
C=C1C=C(C(F)F)n2ncc(C(=O)N3CCN(c4ccccc4)CC3)c2N1	x	0%	x	x
CC(=O)Nc1ccc(Nc2cc(C)nc3c(-c4ccc(Cl)cc4)cnn23)cc1	3.2µM*	0%	i	x
C=C1CCC2C(C)(C)[C@H](O)CC[C@@]2(C)[C@@H]1COc1cc(=O)oc2ccccc12 (stereo not given in full)	3%	-25%	i	35µM*
Cc1ccc(NC(=O)c2ccc3c(c2)NC(=O)c2ccccc2S3)cc1	26%	x	i	i
COc1cc(OC)c(C(=O)O/N=C(\N)c2cccc(C)c2)cc1OC	u	-54%	i	i
Cc1nc([N+](=O)[O-])cn1CC(O)c1ccc2c(c1)OCCCO2 (stereo not given)	x	-3%	x	x
Cc1ccc(C)c(N2CCN(C(=O)c3cc4ccc5cccnc5c4[nH]3)CC2)c1	13µM*	x	i	u
COc1ccc(OCC(=O)N2CCN(c3nnc(-c4ccc(C)cc4)c4ccccc34)CC2)cc1	22µM*	3%	i	i
CC(=O)NC1=CC(=O)c2nonc2C1=O	x	-1%	x	x
CCOC(=O)c1c(-c2ccccc2)csc1NC(=O)c1nc(S(=O)(=O)CC)ncc1Cl	4µM*	x	i	i
CCCCCCCc1n[nH]c(=S)n1Cc1ccccc1	16µM*	2%	u	i
O=C1C=C(c2ccccc2)OC(c2ccccc2)O1 (stereo not given)	13µM*	11%	i	i
COc1ccc(-n2nc(C(=O)NCC(=O)N3CC(C)CC(C)C3)c3ccccc3c2=O)cc1 (stereo not given)	14µM*	4%	i	i
Fc1ccc(-c2n[nH]c(=S)n2N=Cc2ccc(-c3ccccc3)cc2)cc1	x	x	x	i
CC(=O)N1CCCc2ccc(NC(=O)c3ccc(C(F)(F)F)cc3)cc21	10%	x	i	i
Fc1cccc(CNC2CCC23CCC(c2ccccc2)CC3)c1 (stereo not given)	x	x	x	i
O=C(COC(=O)c1ccc(Sc2ncn[nH]2)c([N+](=O)[O-])c1)Nc1ccc(Cl)c(Cl)c1	x	x	x	i
SMILES	TDP-43 yeast inh	aSyn yeast inh	Abeta yeast res	FUS suppressor
N=C1SCC(=O)N1c1ncc(Cc2cccc(Cl)c2)s1	8.9µM*	22%	i	i
O=c1ccc(/C=C/c2ccccc2)nn1Cc1ccccc1	20µM*	9%	i	i
Cc1ccc(-c2nc3ccc(Cl)cn3c2Cc2cccc(F)c2)cc1	14µM*	u	i	i
COc1ccccc1CNc1nc2cc(-c3ccc(OC)c(OC)c3)sc2c(=O)n1C	u	13%	i	u
O=C(Nc1nnc(-c2ccc3c(c2)CCCC3)o1)c1ccccc1Cl	10µM*	u	i	i
COC(=O)[C@]1(C)N[C@H](CN(C)S(=O)(=O)c2ccc(-c3ccccc3)cc2)[C@@H]2C(=O)N(C)C(=O)[C@@H]21	-2%	3.2µM*	i	i
CC(C)Nc1nc(NC(C)C)nc(SCCOC(=O)Nc2ccc(Cl)cc2Cl)n1	16µM*	-6%	i	x
Cc1cc(C)nc(NC(=NCCc2c[nH]c3ccc(Cl)cc23)NC(=O)c2ccccc2C)n1	5%	0.56µM*	i	i
COc1cc(OC)c(C(=O)/C=C/c2ccccc2)c(O)c1O	13µM*	7%	i	i
